About 83,000 compounds went through this panel and 20% of them were active in at least one assay; those are over-represented in the sample as a whole.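 A percent growth of 40 corresponds to 60% growth inhibition; 0 means no net growth; -100 means all cells died. Active threshold: below 10.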 Activity calls are given as the source filed them.
Tests used:
Test in all cases: NCI-60 one-dose screen, 48 h (100 = growth as untreated, 0 = no growth, -100 = all killed)
Settings in all cases: 10 µM unless noted
HCT-15 colon = test system: HCT-15 colon
HT29 colon = test system: HT29 colon
SNB-75 CNS = test system: SNB-75 CNS
SNB-19 CNS = test system: SNB-19 CNS
U251 CNS = test system: U251 CNS
PC-3 prostate = test system: PC-3 prostate
SK-MEL-5 melanoma = test system: SK-MEL-5 melanoma
UACC-62 melanoma = test system: UACC-62 melanoma
LOX IMVI melanoma = test system: LOX IMVI melanoma
SK-MEL-28 melanoma = test system: SK-MEL-28 melanoma

Measured: growth

C/C(CC(=O)NNc1ccc([N+](=O)[O-])cc1)=N\Nc1ccc([N+](=O)[O-])cc1
inactive: HCT-15 colon 49.6% | HT29 colon 71.4% | SNB-75 CNS 97.3% | SNB-19 CNS 104% | U251 CNS 78.5% | PC-3 prostate 54.7% | SK-MEL-5 melanoma 59.4% | LOX IMVI melanoma 70.3% | SK-MEL-28 melanoma 114%
active: UACC-62 melanoma 9.12%

CCCCCNCCCCCNc1cc(OC)cc2cccnc12
inactive: HCT-15 colon 88.6% | HT29 colon 64.2% | SNB-75 CNS 61.7% | SNB-19 CNS 94.1% | U251 CNS 79.8% | PC-3 prostate 69.6% | SK-MEL-5 melanoma 31.1% | UACC-62 melanoma 75.3% | LOX IMVI melanoma 95.5% | SK-MEL-28 melanoma 91.9%

Cc1nc([C@H]2CC[C@H]3[C@@H]4CCC5=CC(=O)CC[C@]5(C)[C@H]4CC[C@]23C)cs1
inactive: HCT-15 colon 75.2% | HT29 colon 62.2% | SNB-75 CNS 104% | SNB-19 CNS 91.3% | U251 CNS 66% | PC-3 prostate 19.6% | SK-MEL-5 melanoma 24.7% | UACC-62 melanoma 59.4% | LOX IMVI melanoma 56.5% | SK-MEL-28 melanoma 93.4%

CC(=O)c1cc(C(=O)c2ccc3c(c2)Sc2ccccc2N3)c2c(C)cccn12
active: SK-MEL-5 melanoma 8.21%
inactive: HCT-15 colon 15.8% | HT29 colon 12% | SNB-75 CNS 24.3% | SNB-19 CNS 33.8% | U251 CNS 13.6% | PC-3 prostate 26.8% | UACC-62 melanoma 26.3% | LOX IMVI melanoma 14.1% | SK-MEL-28 melanoma 62.5%

COS(=O)(=O)CCN(CCOS(C)(=O)=O)S(C)(=O)=O
inactive: HCT-15 colon 95.4% | HT29 colon 85.4% | SNB-75 CNS 90.4% | SNB-19 CNS 107% | U251 CNS 96.8% | PC-3 prostate 94.8% | SK-MEL-5 melanoma 104% | UACC-62 melanoma 102% | LOX IMVI melanoma 96.5% | SK-MEL-28 melanoma 99.1%

CCOC(=O)C1=C(C)NC(SCc2nnc(-c3ccc(Cl)cc3)o2)=NC1c1ccc(Br)cc1 (stereo not given)
inactive: HCT-15 colon 65.1% | HT29 colon 78.7% | SNB-75 CNS 67.7% | SNB-19 CNS 72% | U251 CNS 65.7% | PC-3 prostate 48.8% | SK-MEL-5 melanoma 51.4% | UACC-62 melanoma 55.3% | LOX IMVI melanoma 75% | SK-MEL-28 melanoma 81.3%

Cc1cc(C)c(C#N)c(SCC(=O)c2sc3c(C#N)c(C)cc(C)[n+]3c2[O-])n1
inactive: HCT-15 colon 15.9% | SNB-19 CNS 75.5% | PC-3 prostate 24% | SK-MEL-5 melanoma 10.8% | UACC-62 melanoma 47.9% | LOX IMVI melanoma 20.4% | SK-MEL-28 melanoma 30.3%
active: HT29 colon -26.1% | SNB-75 CNS 9% | U251 CNS 7.69%

CCCCNCC(O)c1cc(-c2ccc(C(F)(F)F)cc2)nc(-c2ccc(C(F)(F)F)cc2)c1 (stereo not given)
active: HCT-15 colon -64.7% | HT29 colon -77% | SNB-75 CNS -85% | SNB-19 CNS -77.1% | U251 CNS -92.1% | PC-3 prostate -81.1% | SK-MEL-5 melanoma -24.2% | UACC-62 melanoma -83.4% | LOX IMVI melanoma -67.2% | SK-MEL-28 melanoma -85.3%

Cc1nc2ccc(Nc3nc(Cl)nc(N4CCOCC4)n3)cc2n1Cc1ccccc1
inactive: HCT-15 colon 76.9% | HT29 colon 96% | SNB-75 CNS 51.2% | SNB-19 CNS 94.6% | U251 CNS 90.5% | PC-3 prostate 87.1% | SK-MEL-5 melanoma 89.5% | UACC-62 melanoma 92.3% | LOX IMVI melanoma 67.7% | SK-MEL-28 melanoma 82.8%

CN1CCN(Cc2ccc(NC(=O)c3cncc(C#Cc4ncc5cnccn45)c3)cc2C(F)(F)F)CC1
inactive: HCT-15 colon 56.7% | HT29 colon 27.4% | SNB-75 CNS 38.1% | SNB-19 CNS 94.5% | U251 CNS 64.2% | PC-3 prostate 54.9% | SK-MEL-5 melanoma 55.3% | UACC-62 melanoma 57.3% | LOX IMVI melanoma 26.5% | SK-MEL-28 melanoma 38.1%

COc1cc(-c2csc(NC(=O)Nc3cccc(C(F)(F)F)c3)n2)cc(OC)c1OC
inactive: HCT-15 colon 30.9% | HT29 colon 62.6% | SNB-75 CNS 62.4% | SNB-19 CNS 46.1% | U251 CNS 34.1% | PC-3 prostate 18.6% | SK-MEL-5 melanoma 28.7% | UACC-62 melanoma 40% | LOX IMVI melanoma 62.3% | SK-MEL-28 melanoma 72.8%

Nc1nonc1-c1nc2ccccc2n1Cc1ccc(F)cc1
inactive: HCT-15 colon 30.4% | HT29 colon 17.3% | SNB-75 CNS 32.4% | SNB-19 CNS 63.8% | U251 CNS 52.3% | PC-3 prostate 61.7% | SK-MEL-5 melanoma 56.8% | UACC-62 melanoma 48.8% | LOX IMVI melanoma 49.1% | SK-MEL-28 melanoma 61.3%

Cc1ccc(-c2nc3ccccc3c(=O)n2/N=C/c2cccc3ccccc23)cc1
inactive: HCT-15 colon 74.3% | HT29 colon 102% | SNB-75 CNS 74.3% | SNB-19 CNS 94.4% | U251 CNS 77% | PC-3 prostate 63.3% | SK-MEL-5 melanoma 75.5% | UACC-62 melanoma 69.4% | LOX IMVI melanoma 63.4% | SK-MEL-28 melanoma 85.6%

O=C(/C=C/c1cc([N+](=O)[O-])ccc1Cl)c1ccccc1
active: LOX IMVI melanoma -18.9%
inactive: HCT-15 colon 110% | HT29 colon 14.3% | SNB-75 CNS 67.7% | SNB-19 CNS 87.8% | U251 CNS 46% | PC-3 prostate 85.4% | SK-MEL-5 melanoma 87.3% | UACC-62 melanoma 70.5% | SK-MEL-28 melanoma 104%

c1ccc(C(CC2=NCCCN2)c2ccccc2)cc1
inactive: HCT-15 colon 114% | HT29 colon 102% | SNB-75 CNS 86.2% | SNB-19 CNS 107% | U251 CNS 90.8% | PC-3 prostate 83.9% | SK-MEL-5 melanoma 105% | UACC-62 melanoma 89.6% | LOX IMVI melanoma 97.8% | SK-MEL-28 melanoma 107%

O=C1/C(=C\c2cccn2Cc2ccc(Cl)cc2)c2ccccc2N1c1c(Cl)cccc1Cl
inactive: HCT-15 colon 61.4% | HT29 colon 85.5% | SNB-75 CNS 82.2% | SNB-19 CNS 87.8% | U251 CNS 75.6% | PC-3 prostate 57.5% | SK-MEL-5 melanoma 66.1% | UACC-62 melanoma 71.7% | LOX IMVI melanoma 91.9% | SK-MEL-28 melanoma 91%

COc1ccc2c(c1)N(CCO)C1=C(C(=O)OC1)C2c1cccc(Br)c1 (stereo not given)
active: HCT-15 colon 7.92% | HT29 colon -9.38% | SK-MEL-5 melanoma 2.15%
inactive: SNB-75 CNS 29.2% | SNB-19 CNS 35.4% | U251 CNS 14% | PC-3 prostate 26.2% | UACC-62 melanoma 25% | LOX IMVI melanoma 22.2% | SK-MEL-28 melanoma 58.6%

c1ccc(C(Nc2ccccn2)(c2ccccc2)c2ccccc2)cc1
inactive: HCT-15 colon 74.1% | HT29 colon 69.9% | SNB-75 CNS 74.8% | SNB-19 CNS 77.5% | U251 CNS 84.3% | PC-3 prostate 39.1% | SK-MEL-5 melanoma 70.3% | UACC-62 melanoma 59.3% | LOX IMVI melanoma 100% | SK-MEL-28 melanoma 98.5%

Cc1ccc(C2CC(c3cccs3)=NN2c2ccc(S(N)(=O)=O)cc2)s1 (stereo not given)
inactive: HCT-15 colon 80.8% | HT29 colon 86.5% | SNB-75 CNS 74.5% | SNB-19 CNS 84.8% | U251 CNS 78.5% | PC-3 prostate 56.4% | SK-MEL-5 melanoma 65.7% | UACC-62 melanoma 44.1% | LOX IMVI melanoma 104% | SK-MEL-28 melanoma 64.9%

C#CC[C@@H]1C[C@]2(C)[C@H]3CC=C4[C@H]5[C@@H](C)[C@H](C)CC[C@]5(C(=O)NCCCN5CCN(CCCN)CC5)CC[C@@]4(C)[C@]3(C)CC[C@H]2C(C)(C)[C@H]1OC(C)=O
inactive: PC-3 prostate 15%
active: HCT-15 colon -83.7% | HT29 colon -72.8% | SNB-75 CNS -61.5% | SNB-19 CNS -46.1% | U251 CNS -75.8% | SK-MEL-5 melanoma -7.08% | UACC-62 melanoma -68.1% | LOX IMVI melanoma -83.2% | SK-MEL-28 melanoma -84.6%

CNC(=O)c1ccccc1Sc1ccc2c(/C=C/c3ccccn3)n[nH]c2c1
active: LOX IMVI melanoma 8.31%
inactive: HCT-15 colon 33.9% | HT29 colon 25.2% | SNB-75 CNS 26.3% | SNB-19 CNS 50.2% | U251 CNS 40.1% | PC-3 prostate 28.1% | SK-MEL-5 melanoma 11.2% | UACC-62 melanoma 13% | SK-MEL-28 melanoma 40.7%

COc1cc(C2C=C(C)N=C3SC=NN32)cc(OC)c1OC (stereo not given)
inactive: HCT-15 colon 106% | HT29 colon 101% | SNB-75 CNS 105% | SNB-19 CNS 95.9% | U251 CNS 93.5% | PC-3 prostate 72.7% | SK-MEL-5 melanoma 103% | UACC-62 melanoma 100% | LOX IMVI melanoma 95.8% | SK-MEL-28 melanoma 100%

CC(=O)Nc1ccc(Cl)cc1Cl
inactive: HCT-15 colon 118% | HT29 colon 103% | SNB-75 CNS 91.2% | SNB-19 CNS 97.8% | U251 CNS 103% | PC-3 prostate 308% | SK-MEL-5 melanoma 95.7% | UACC-62 melanoma 96.4% | LOX IMVI melanoma 93.8% | SK-MEL-28 melanoma 157%

COc1ccc(/C=C/C(=O)c2ccc(NC(=O)CSc3nnc(-c4ccc(Cl)cc4)n3-c3ccccc3)cc2)cc1
inactive: HCT-15 colon 80.5% | HT29 colon 98.7% | SNB-75 CNS 84.2% | SNB-19 CNS 96.2% | U251 CNS 88.2% | PC-3 prostate 84.5% | SK-MEL-5 melanoma 84.1% | UACC-62 melanoma 74.6% | LOX IMVI melanoma 105% | SK-MEL-28 melanoma 104%

CC1(C)C(N(O)C(=O)Nc2ccc(Cl)cc2)N(c2ccc(Cl)cc2)C(=O)N1CC(=O)N/N=C/C=C/c1ccc([N+](=O)[O-])o1 (stereo not given)
inactive: HCT-15 colon 37.5% | SNB-19 CNS 48.5%
active: HT29 colon -43% | SNB-75 CNS 9.93% | U251 CNS -14.4% | PC-3 prostate 8.77% | SK-MEL-5 melanoma -96.5% | UACC-62 melanoma -40.5% | LOX IMVI melanoma 0.58% | SK-MEL-28 melanoma -55.5%

COc1ccc(/C(=C\c2ccc3c(c2)OCO3)C(=O)Nc2nc3ccccc3s2)cc1
inactive: HCT-15 colon 93.2% | HT29 colon 94.6% | SNB-75 CNS 103% | SNB-19 CNS 109% | U251 CNS 101% | PC-3 prostate 106% | SK-MEL-5 melanoma 98.9% | UACC-62 melanoma 102% | LOX IMVI melanoma 100% | SK-MEL-28 melanoma 104%

From PubChem BioAssay (NCI)
